# Laboratory results: the supplement of paper PMC8728848
# Shown is part of a subset that was picked to be rich in the strongest signals.
# B1: DC-ASGPR Long (Homo sapiens) (protein)
# chain: MTRTYENFQYLENKVKVQGFKNGPLPLQSLLQRLRSGPCHLLLSLGLGLLLLVIICVVGFQNSKFQRDLVTLRTDFSNFTSNTVAEIQALTSQGSSLEETIASLKAEVEGFKQERQAGVSELQEHTTQKAHLGHCPHCPSVCVPVHSEMLLRVQQLVQDLKKLTCQVATLNNNASTEGTCCPVNWVEHQDSCYWFSHSGMSWAEAEKYCQLKNAHLVVINSREEQNFVQKYLGSAYTWMGLSDPEGAWKWVDGTDYATGFQNWKPGQPDDWQGHGLGGGEDCAHFHPDGGWNDDVCQRPYHWVCEAGLGQTSQESH
# Columns and labels:
# Assay in all cases: glycan array binding signal (z-score within array); higher = stronger binding
# Details in all cases: glycan notation: IUPAC condensed, linker removed
# [1] = target: Fuc(a1-2)Gal(b1-3)GlcNAc(b1-2)Man(a1-3)[Fuc(a1-2)Gal(b1-3)GlcNAc(b1-2)Man(a1-6)]Man(b1-4)GlcNAc(b1-4)GlcNAc
# Outline: (§1)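 From the Consortium for Functional Glycomics database, 3228 arrays were curated, keeping only those whose protein sequence was available. Binding is given as a within-array Z-score averaged across arrays sharing a protein sequence and across linkers. Negative Z-scores can be read as non-binding.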
# [2] = target: Fuc(a1-2)Gal(b1-3)GlcNAc(b1-2)Man(a1-3)[Fuc(a1-2)Gal(b1-3)GlcNAc(b1-2)Man(a1-6)]Man(b1-4)GlcNAc(b1-4)[Fuc(a1-6)]GlcNAc
# Outline: as §1
# Fuc(a1-2)Gal(b1-4)GlcNAc = target: Fuc(a1-2)Gal(b1-4)GlcNAc
# Outline: as §1
# [3] = target: Fuc(a1-2)Gal3S(b1-4)GlcNAc
# Outline: as §1
# [4] = target: Fuc(a1-2)[GalNAc(a1-3)]Gal(b1-4)GlcNAc(b1-3)Gal(b1-4)GlcNAc
# Outline: as §1
# [5] = target: Fuc(a1-2)[GalNAc(a1-3)]Gal(b1-4)GlcNAc(b1-6)GalNAc
# Outline: as §1
# [6] = target: Fuc(a1-2)[GalNAc(a1-4)]Gal(b1-4)GlcNAc
# Outline: as §1
# [7] = target: Fuc(a1-2)[GalNAc(b1-3)]Gal
# Outline: as §1
# [8] = target: Gal(a1-3)Gal(b1-3)GlcNAc(b1-6)GalNAc
# Outline: as §1
# [9] = target: Gal(a1-3)Gal(b1-4)GlcNAc(b1-6)GalNAc
# Outline: as §1
# [10] = target: Gal(a1-4)Gal(b1-3)GlcNAc(b1-2)Man(a1-3)[Gal(a1-4)Gal(b1-3)GlcNAc(b1-2)Man(a1-6)]Man(b1-4)GlcNAc(b1-4)GlcNAc
# Outline: as §1
# [11] = target: Gal(a1-4)Gal(b1-4)GlcNAc(b1-3)Gal(b1-4)Glc
# Outline: as §1
# Gal(b1-3)GlcNAc(b1-2)Man = target: Gal(b1-3)GlcNAc(b1-2)Man
# Outline: as §1
# [12] = target: Gal(b1-3)GlcNAc(b1-2)Man(a1-3)[GlcNAc(b1-4)][Gal(b1-3)GlcNAc(b1-2)Man(a1-6)]Man(b1-4)GlcNAc(b1-4)GlcNAc
# Outline: as §1
# [13] = target: Gal(b1-3)GlcNAc(b1-6)GalNAc
# Outline: as §1
# Gal3S(b1-4)Glc = target: Gal3S(b1-4)Glc
# Outline: as §1
# [14] = target: GalNAc(b1-3)Gal(a1-4)Gal(b1-4)GlcNAc
# Outline: as §1
# [15] = target: GalNAc(b1-3)Gal(a1-6)Gal(b1-4)Glc
# Outline: as §1
# [16] = target: GlcNAc(b1-2)Man(a1-3)[GlcNAc(b1-4)][GlcNAc(b1-2)Man(a1-6)]Man(b1-4)GlcNAc(b1-4)GlcNAc
# Outline: as §1
# [17] = target: GlcNAc(b1-2)[GlcNAc(b1-6)]Man(a1-6)[GlcNAc(b1-2)Man(a1-3)]Man(b1-4)GlcNAc(b1-4)GlcNAc
# Outline: as §1
# [18] = target: GlcNAc(b1-3)Gal(b1-4)GlcNAc
# Outline: as §1
# [19] = target: GlcNAc(b1-3)Gal(b1-4)GlcNAc(b1-3)Gal(b1-4)GlcNAc(b1-3)Gal(b1-4)GlcNAc(b1-2)Man(a1-3)[GlcNAc(b1-3)Gal(b1-4)GlcNAc(b1-3)Gal(b1-4)GlcNAc(b1-3)Gal(b1-4)GlcNAc(b1-2)Man(a1-6)]Man(b1-4)GlcNAc(b1-4)[Fuc(a1-6)]GlcNAc
# Outline: as §1
# [20] = target: GlcNAc(b1-3)Gal(b1-4)GlcNAc(b1-3)Gal(b1-4)GlcNAc(b1-3)Gal(b1-4)GlcNAc(b1-3)Gal(b1-4)GlcNAc(b1-2)Man(a1-3)[GlcNAc(b1-3)Gal(b1-4)GlcNAc(b1-3)Gal(b1-4)GlcNAc(b1-3)Gal(b1-4)GlcNAc(b1-3)Gal(b1-4)GlcNAc(b1-2)Man(a1-6)]Man(b1-4)GlcNAc(b1-4)GlcNAc
# Outline: as §1
# [21] = target: GlcNAc(b1-3)Gal(b1-4)GlcNAc(b1-3)Gal(b1-4)GlcNAc(b1-3)Gal(b1-4)GlcNAc(b1-3)Gal(b1-4)GlcNAc(b1-2)Man(a1-3)[GlcNAc(b1-3)Gal(b1-4)GlcNAc(b1-3)Gal(b1-4)GlcNAc(b1-3)Gal(b1-4)GlcNAc(b1-3)Gal(b1-4)GlcNAc(b1-2)Man(a1-6)]Man(b1-4)GlcNAc(b1-4)[Fuc(a1-6)]GlcNAc
# Outline: as §1
# GlcNAc(b1-6)GalNAc = target: GlcNAc(b1-6)GalNAc
# Outline: as §1
# Kdn(a2-3)Gal(b1-3)GlcNAc = target: Kdn(a2-3)Gal(b1-3)GlcNAc
# Outline: as §1
# [22] = target: Man(a1-2)Man(a1-3)[Man(a1-2)Man(a1-6)]Man(a1-6)[Man(a1-2)Man(a1-2)Man(a1-3)]Man(b1-4)GlcNAc(b1-4)GlcNAc
# Outline: as §1
# Neu5Ac(a2-3)Gal = target: Neu5Ac(a2-3)Gal
# Outline: as §1
# [23] = target: Neu5Ac(a2-3)Gal(b1-3)GlcNAc(b1-6)GalNAc
# Outline: as §1
# [24] = target: Neu5Ac(a2-3)Gal(b1-3)[Fuc(a1-4)]GlcNAc(b1-3)Gal(b1-3)[Fuc(a1-4)]GlcNAc
# Outline: as §1
# [25] = target: Neu5Ac(a2-3)Gal(b1-3)[Neu5Ac(a2-6)]GlcNAc(b1-3)[Fuc(a1-3)[Gal(b1-4)]GlcNAc(b1-6)]Gal(b1-4)Glc
# Outline: as §1
# Neu5Ac(a2-3)Gal(b1-4)Glc = target: Neu5Ac(a2-3)Gal(b1-4)Glc
# Outline: as §1
# [26] = target: Neu5Ac(a2-3)Gal(b1-4)[Fuc(a1-3)]GlcNAc(b1-3)GalNAc
# Outline: as §1
# [27] = target: Neu5Ac(a2-6)Gal(b1-4)GlcNAc(b1-2)Man(a1-3)[Neu5Ac(a2-6)Gal(b1-4)GlcNAc(b1-2)Man(a1-6)]Man(b1-4)GlcNAc(b1-4)GlcNAc
# Outline: as §1
# [28] = target: Neu5Ac(a2-6)Gal(b1-4)GlcNAc(b1-2)Man(a1-3)[Neu5Ac(a2-6)Gal(b1-4)GlcNAc(b1-2)Man(a1-6)]Man(b1-4)GlcNAc(b1-4)[Fuc(a1-6)]GlcNAc
# Outline: as §1
# [29] = target: Neu5Ac(a2-6)Gal(b1-4)GlcNAc(b1-2)Man(a1-6)[Man(a1-3)]Man(b1-4)GlcNAc(b1-4)GlcNAc
# Outline: as §1
# [30] = target: Neu5Ac(a2-6)Gal(b1-4)GlcNAc(b1-6)GalNAc
# Outline: as §1
# [31] = target: Neu5Ac(a2-8)Neu5Ac(a2-3)Gal(b1-3)GalNAc(b1-4)[Neu5Ac(a2-8)Neu5Ac(a2-3)]Gal(b1-4)Glc
# Outline: as §1
# [32] = target: Neu5Ac(a2-8)Neu5Ac(a2-8)Neu5Ac
# Outline: as §1
binder,measurement,setting,value
B1,glycan array binding signal (z-score),[1],-1.26
same,glycan array binding signal (z-score),[2],-0.382
same,glycan array binding signal (z-score),Fuc(a1-2)Gal(b1-4)GlcNAc,-0.356
same,glycan array binding signal (z-score),[3],0.826
same,glycan array binding signal (z-score),[4],-0.618
same,glycan array binding signal (z-score),[5],5.11
same,glycan array binding signal (z-score),[6],3.67
same,glycan array binding signal (z-score),[7],5.95
same,glycan array binding signal (z-score),[8],3.07
same,glycan array binding signal (z-score),[9],3.58
same,glycan array binding signal (z-score),[10],-0.383
same,glycan array binding signal (z-score),[11],-0.788
same,glycan array binding signal (z-score),Gal(b1-3)GlcNAc(b1-2)Man,-0.186
same,glycan array binding signal (z-score),[12],-0.269
same,glycan array binding signal (z-score),[13],5.68
same,glycan array binding signal (z-score),Gal3S(b1-4)Glc,-0.075
same,glycan array binding signal (z-score),[14],3.37
same,glycan array binding signal (z-score),[15],3.13
same,glycan array binding signal (z-score),[16],-0.323
same,glycan array binding signal (z-score),[17],5.41
same,glycan array binding signal (z-score),[18],-0.433
same,glycan array binding signal (z-score),[19],0.194
same,glycan array binding signal (z-score),[20],0.068
same,glycan array binding signal (z-score),[21],1.61
same,glycan array binding signal (z-score),GlcNAc(b1-6)GalNAc,3.43
same,glycan array binding signal (z-score),Kdn(a2-3)Gal(b1-3)GlcNAc,-0.092
same,glycan array binding signal (z-score),[22],-0.746
same,glycan array binding signal (z-score),Neu5Ac(a2-3)Gal,-0.419
same,glycan array binding signal (z-score),[23],4.59
same,glycan array binding signal (z-score),[24],-0.273
same,glycan array binding signal (z-score),[25],-0.251
same,glycan array binding signal (z-score),Neu5Ac(a2-3)Gal(b1-4)Glc,-0.302
same,glycan array binding signal (z-score),[26],0.105
same,glycan array binding signal (z-score),[27],-0.115
same,glycan array binding signal (z-score),[28],-0.343
same,glycan array binding signal (z-score),[29],-0.516
same,glycan array binding signal (z-score),[30],-0.224
same,glycan array binding signal (z-score),[31],-0.349
same,glycan array binding signal (z-score),[32],-0.221
